# Source: PubChem BioAssay (National Center for Advancing Translational Sciences (NCATS))
# Compounds with a hit are over-represented: about 1.2% of the library has one in this group of screens.
# ERG-DNA inh = blocks human ERG Ets domain binding to DNA; AID 624246; 370,000 tested, 0.028% active; Potency, µM (series often up to 76.9 µM), for inactives: at the highest dose FP activity, negative = inhibition, hits mostly inhibitors; fluorescence polarization, His-ERG Ets domain / labelled DNA; P11308; active means well fitted inhibition curve with a large enough effect in the polarisation, with a control signal flat; inconclusive means small, poorly fitted or top-dose-only effect, or effect the other way, or a change in a side signal; inactive means no such curve, though single readings can be large or run the other way; the % refers to the polarisation;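 further: polarization taken with two DNA probes labelled with fluorescein and Texas red; % of control where 0% means no effect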
# Target sequence (P11308 whole entry, looked up, the tested form may be a part): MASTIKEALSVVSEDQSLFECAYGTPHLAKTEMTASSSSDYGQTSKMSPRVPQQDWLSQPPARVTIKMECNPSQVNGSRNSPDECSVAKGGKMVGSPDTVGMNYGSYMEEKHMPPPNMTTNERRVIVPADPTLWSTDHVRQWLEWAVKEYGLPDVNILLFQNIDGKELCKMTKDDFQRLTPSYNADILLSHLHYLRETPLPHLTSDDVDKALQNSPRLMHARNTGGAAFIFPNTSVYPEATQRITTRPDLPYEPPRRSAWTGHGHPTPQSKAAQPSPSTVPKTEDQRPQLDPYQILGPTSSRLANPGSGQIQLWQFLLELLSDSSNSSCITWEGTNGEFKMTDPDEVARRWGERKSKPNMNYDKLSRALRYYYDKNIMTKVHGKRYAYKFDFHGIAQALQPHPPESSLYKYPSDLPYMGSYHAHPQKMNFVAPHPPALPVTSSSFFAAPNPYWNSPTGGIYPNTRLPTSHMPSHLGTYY
#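 His-tagged ERG Ets domain (1 uM in the protein solution; 300mM KCl, 50mM Tris-HCl, 1mM EDTA, 1mM DTT, pH 7.5) received compound, then a probe mix of 5 nM fluorescein-DNA and 100nM Texas-615-DNA. Fluorescence polarization was read for both dyes.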
# B2AR arrestin = agonists driving beta-arrestin recruitment to human beta2-adrenergic receptor. P07550. beta-arrestin recruitment to beta2AR, cell-based reporter. Potency, µM (highest dose often 46.1 µM), for inactives: at the top dose activation, actives largely listed as activators. 330,000 tested, 0.02% active;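 further: 0% = DMSO controls and full agonism = EC100 isoproterenol or metaproterenol; nearly all actives have a fitted effect of over 65% in size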
# Mito fusion yeast = blocks mitochondrial division or promotes mitochondrial fusion; AID 485298; S. cerevisiae fusion-defective mutant growth rescue, CellTiterGlo 48 h; Potency, µM (series often up to 46.1 µM), inactives show at the highest dose growth rescue (activation), hits mostly activators; 320,000 tested, 0.23% active; further: % of control where 0% means no effect; nearly all actives have a fitted effect of over 45% in size
#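 Compounds are tested for their ability to restore growth of mitochondrial fusion-defective yeast strains at non-permissive 37C in YPEG medium over 48 hours. Viability is quantified by luciferase luminescence.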
# BRCA1 expr act = BRCA1 expression activation | MCF7-BRCA1-FFLuc reporter, luminescence, 48 h; response scale: scaled: vehicle 0%, 10 µM genistein 100% | 380,000 tested, 1.1% active | Potency, µM (titrated, usually from 46.1 µM), for inactives: top-dose activation, actives largely listed as activators | AID 624202; further: nearly all actives have a fitted effect of over 80% in size
#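 Activators of BRCA1 expression were detected as increased firefly luciferase luminescence in engineered MCF7 cells after 48 h compound incubation. Signals were scaled to genistein 10 microM as full activation.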
# Active calls of the source: *; u = inconclusive; x = no result given; ! = not active in a repeat. Unless noted, the call rests on the fitted dose curve; in most records, active means well fitted curve in the direction sought with a large enough effect; inconclusive means small, poorly fitted or top-dose-only effect, or another doubt; inactive means no such curve, though single readings can be large; an effect the other way counts as inactive or inconclusive. Potency means the concentration at half of the fitted maximal effect.
SMILES,ERG-DNA inh,B2AR arrestin,Mito fusion yeast,BRCA1 expr act
CN1CCCC1CCNc1ccc2c(=O)c3ccccc3oc2c1 (stereo not drawn),-11%,0%,1%,13µM*
CCOC(=O)CSc1c(-c2cccs2)[nH]c2ccccc12,7%,-1%,14µM*,-95%
CC(C)(C)Cc1nnc(NC(=O)c2ccc([N+](=O)[O-])cc2)s1,7%,0%,-4%,5.6µM*
CNC(=O)c1cc2c(s1)CCCCCC2,2%,-2%,12%,-3%
Cc1cccc(N2CCN(C(=O)c3ccc4c(c3)N(Cc3ccccc3)C(=O)c3ccccc3S4(=O)=O)CC2C)c1 (stereo not drawn),-1%,x,x,x
Cn1cc(-c2nc3ccccc3[nH]2)c2ccccc21,-7%,0%,2%,11µM*
COc1ccc(C2=NN3C(=O)c4c(ccc(OC)c4OC)C3C2)cc1 (stereo not drawn),-13%,0%,5%,35%
C[n+]1ccc(/C=C/c2cc[n+](C)c3ccccc23)c2ccccc21,x,x,x,-70%
CC(NC(=O)CCCN1C(=O)CCn2nc(-c3cn(C)c4ccccc34)cc21)c1ccccc1 (stereo not drawn),-1%,x,x,x
CCOc1nc(NC(=O)NS(=O)(=O)Oc2ccccc2)nc(-c2ccccc2)n1,0%,x,x,28%
CC1(C(=O)OCC(=O)c2c[nH]c3ccccc23)CC1(Cl)Cl (stereo not drawn),1%,0%,19%,8.9µM*
O=c1c2ccccc2nc2ccc(NCc3cccs3)nn12,13%,3%,4%,11µM*
Cn1c(CO)cnc1SCC(=O)c1ccc(Br)cc1,-2%,-1%,0%,43%
O=c1c2ccccc2oc2cc(NCCCN3CCOCC3)ccc12,-8%,0%,-28%,5.6µM*
Cc1ccc(-c2n[nH]c(Cc3ccccc3)n2)cc1,-1%,0%,-2%,5.6µM*
COc1ccccc1CNCC(=O)Nc1ccc(N2CCOCC2)cc1,-7%,1%,0%,-1%
CCOc1ccc(CCNC(=O)C2CCN(c3ncnc4c3nc3n4CCCCC3)CC2)cc1,4%,x,x,x
COc1cccc(-c2cn3c(n2)sc2cc(C(=O)NCc4cccs4)ccc23)c1,0%,x,x,x
O=C(Nc1nc(-c2cccs2)cs1)C1=COCCO1,9%,0%,4%,4µM*
Cc1oc2ccc(O)cc2c1C(=O)c1ccc(F)cc1,13%,x,x,11µM*
COc1ccc(/C=C/C(=O)Nc2ccccc2C(F)(F)F)cc1,-2%,0%,3%,3.2µM*
C/C(NC(=O)c1cccc(F)c1)=C1/C(=O)C[C@@H]2[C@H]1C2(C)C,-11%,-1%,2%,u
Cc1cc(-c2ccccc2)nc(Oc2ccc(C(C)(C)C)cc2)c1S(C)(=O)=O,2%,-1%,8.9µM*,-46%
Cc1cc(N2CCOCC2)n2ncc(-c3ccccc3)c2n1,7%,0%,4%,-61%
Cc1ccc(C(=O)Nc2ccc3ncccc3c2)cc1,-3%,0%,7%,u
SMILES,ERG-DNA inh,B2AR arrestin,Mito fusion yeast,BRCA1 expr act
COc1ccc(C(=O)NC2=NCCS2)cc1,7%,0%,18%,3.2µM*
Cc1ccc(Cl)c(Nc2ccccc2C(=O)O)c1Cl,-5%,-1%,5.2µM*!,-28%
O=C(CSc1cn(CC(=O)N2CCCCC2)c2ccccc12)Nc1ccccc1F,8%,x,x,x
COc1ccccc1NC(=O)CCn1nc(-c2ccccc2OC)c2c(C)cc(C)nc21,3%,x,x,-12%
Cc1ccc(S(=O)Cc2ccc(C(=O)NC3CCCCCC3)o2)cc1 (stereo not drawn),1%,x,x,0%
Cc1cc2oc(C(=O)Nc3sc4c(c3C(=O)NCc3ccco3)CCC4)cc(=O)c2cc1C,9%,x,x,x
COc1ccc(NS(=O)(=O)c2ccc3oc(SCc4ccc(F)cc4)nc3c2)cc1,0%,0%,16µM*,-71%
Cc1ccc(S(=O)(=O)NCCc2nnc3ccc(SCc4ccc(F)cc4)nn23)cc1,1%,x,x,x
COc1ccc(CCNC(=O)CN2C(=O)COc3ccc(S(=O)(=O)N4CCCCCC4)cc32)cc1OC,6%,x,x,0%
COC(=O)Cn1c(SCc2ccccc2)nc2ccccc21,7%,0%,2%,7.9µM*
CNc1nn(-c2cccc(Cl)c2)nc1N,-4%,0%,5%,10µM*
CN(C)c1ccc(C(=O)Nc2sc(Nc3ccccc3)nc2C(N)=O)cc1,7%,x,x,x
O=[N+]([O-])c1ccc(NN=C(c2ccccc2)c2ccccc2)nc1,-1%,x,x,-45%
CN(c1ccccc1)c1nc(C#N)nc(N2CCOCC2)n1,x,x,x,-46%
CC(=O)Nc1ccc(NC(=O)/C=C/c2ccc(Cl)cc2)cc1,-2%,-1%,2%,-17%
O=C(CC1CCCC1)Nc1ccc2c(c1)CCC2,-7%,0%,-2%,10µM*
COc1ccc(C2CC2/C(=N/O)c2ccccc2)cc1 (stereo not drawn),14%,0%,-4%,11µM*
COc1ccc(C(CC(=O)Nc2nccs2)n2cccc2)cc1 (stereo not drawn),14%,0%,5%,6.3µM*
Cc1occc1C(=O)N/N=C/c1ccc2c(c1)OCO2,6%,0%,-1%,38%
C/C(=C\c1ccccc1)C(=O)Nc1nccs1,1%,0%,u,3.2µM*
c1ccc(CSCc2cn3ccccc3n2)cc1,3%,0%,-2%,2.8µM*
O=S(=O)(NCc1nc2cccnc2n1Cc1ccc(F)cc1)c1ccc2c(c1)CCCC2,-4%,x,x,x
COCC(C)NC(=O)c1cc(-c2cccc(OC)c2)on1 (stereo not drawn),2%,0%,-3%,10µM*
Clc1ccc(N/N=C/c2ccncc2)cc1Cl,-4%,-1%,u,7.1µM*
CCOC(=O)Cn1c(=O)oc2cc(S(=O)(=O)N3CCN(c4cccc(C)c4C)CC3)ccc21,-6%,x,x,x
SMILES,ERG-DNA inh,B2AR arrestin,Mito fusion yeast,BRCA1 expr act
CC(C1CC2CCC1C2)N1CC(O)=C(c2nc3ccccc3[nH]2)C1=N (stereo not drawn),16%,0%,3%,0%
CCCNC(=O)c1cc(-c2ccc(Br)cc2)on1,-5%,0%,2%,1.8µM*
CC(C)c1ccc(Nc2n[nH]c(=S)s2)cc1,x,x,x,2.5µM*
Cc1ccc(C(=O)NCCc2ccccc2)cc1S(=O)(=O)N1CCOCC1,13%,0%,-3%,11µM*
Cc1ccc(C(=O)Nc2nnc(S(=O)(=O)N(C)Cc3ccc(F)cc3)s2)cc1,2%,x,x,x
CCNC(=S)NNC(=O)c1cc(-c2cccc(C)c2)nc2ccccc12,-7%,0%,-10%,4.5µM*
COc1ccc(NC(=O)/C=C/c2ccc(Cl)cc2)cc1,x,x,5.2µM*,x
COc1ccc(OC)c(/C=C(\C#N)c2nc(-c3ccc(F)cc3)cs2)c1,3%,x,x,x
Cc1c(Cl)cccc1Nc1ccccc1C(=O)O,-6%,0%,-7%,-35%
COc1ccc(NC(=O)Cn2c(=O)n(Cc3ccco3)c(=O)c3cc(OC)c(OC)cc32)cc1,0%,x,x,-18%
Cc1cc(C)n(-c2ccc(C(=O)Nc3sccc3C(N)=O)cc2)n1,5%,0%,7%,1µM*
C/C(=N\NC(=O)c1cccc(Br)c1)c1ccc(Br)cc1,-3%,0%,1%,7%
CCCCN(CCCC)C(=O)c1cc2c(=O)n3ccccc3nc2s1,9%,x,x,x
Cc1ccccc1-c1nnc(Cc2ccccc2)o1,-6%,-1%,-1%,2.8µM*
